RXFP1 agonist: RXFP1 (human) receptor agonism; Q9HBX9; HEK293T-RXFP1 cAMP TR-FRET, 30 min; response scale: percent of porcine relaxin response, buffer zero; Potency, µM (series often up to 57.5 µM), without a hit: at the highest dose activation, most hits filed as activators; 370,000 tested, 0.3% active; AID 2676; note: potency is the fitted concentration of half-maximal effect; % is set by controls: 0 for no effect and ±100 for the full control effect; nearly all actives have a fitted effect of over 60% in size
Target sequence (Q9HBX9 whole entry, looked up): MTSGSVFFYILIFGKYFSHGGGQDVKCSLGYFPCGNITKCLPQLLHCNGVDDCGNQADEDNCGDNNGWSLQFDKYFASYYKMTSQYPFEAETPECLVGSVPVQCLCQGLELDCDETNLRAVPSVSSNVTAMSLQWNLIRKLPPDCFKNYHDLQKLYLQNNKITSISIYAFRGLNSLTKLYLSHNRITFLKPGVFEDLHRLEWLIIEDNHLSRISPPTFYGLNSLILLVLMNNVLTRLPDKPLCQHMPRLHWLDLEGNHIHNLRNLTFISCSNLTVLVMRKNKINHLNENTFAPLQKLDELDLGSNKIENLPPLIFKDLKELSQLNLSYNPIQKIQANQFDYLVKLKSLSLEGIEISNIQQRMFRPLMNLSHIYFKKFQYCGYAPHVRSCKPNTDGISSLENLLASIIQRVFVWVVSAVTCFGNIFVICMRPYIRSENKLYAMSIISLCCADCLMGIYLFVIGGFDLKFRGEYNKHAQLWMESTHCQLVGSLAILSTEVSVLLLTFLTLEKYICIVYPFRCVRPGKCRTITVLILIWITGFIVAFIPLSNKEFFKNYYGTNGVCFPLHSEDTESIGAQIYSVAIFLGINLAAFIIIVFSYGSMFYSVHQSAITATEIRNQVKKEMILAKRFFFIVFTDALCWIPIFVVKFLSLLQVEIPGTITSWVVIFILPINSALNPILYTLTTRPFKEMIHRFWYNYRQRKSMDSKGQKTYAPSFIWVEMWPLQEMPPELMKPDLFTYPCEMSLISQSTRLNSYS
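Agonist response is measured as cAMP accumulation in an RXFP1-transfected HEK293T line under PDE4 inhibition. Values are scaled between buffer-only and 29 nM porcine relaxin, and EC50s come from standard Hill equation fits.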
RXFP1 antag: RXFP1 (human) relaxin receptor antagonism | Q9HBX9 | HEK293-RXFP1, relaxin-stimulated cAMP HTRF, 30 min; stronger effect = lower value | activity change, negative = inhibition, % at 57.5 µM | AID 1259400 | 350,000 tested, 0.59% active;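 active = activity change of -60% or lower, but not beyond a set lower limit; inconclusive = change between -60% and -40%, or beyond the set limit; inactive = change above -40%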; note: % is set by controls: 0 for no effect and ±100 for the full control effect
Giardia killer: kills Giardia lamblia; Giardia lamblia trophozoite viability; activity change, % at 7.66 µM, hits read low; 340,000 tested, 0.15% active; AID 540267; in the data active = activity change below about -80%; inconclusive = between about -30% and that limit;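 note: parasites exposed to compound for two days anaerobically before the ATP read; % is set by controls: 0 for no effect and ±100 for the full control effect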
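Killing of trophozoites was scored by loss of ATP luminescence after a 48 hrs anaerobic exposure to compounds at 37 deg C, using 100 cells per well.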
BRCA1 expr act: activators of BRCA1 expression; MCF7-BRCA1-FFLuc reporter, luminescence, 48 h; response scale: scaled: vehicle 0%, 10 µM genistein 100%; Potency, µM (titrated, usually from 46.1 µM), inactives show top-dose activation, usual class: activators; 380,000 tested, 1.1% active; note: potency is the fitted concentration of half-maximal effect; nearly all actives have a fitted effect of over 80% in size
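Cells: MCF7-BRCA1-FFLuc, 2000/well. Exposure: 48 h, 37 °C, 5% CO2. Read: luminescence, 15 min post-substrate. Controls: genistein 10 microM (maximal activation), DMSO (neutral).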
IL-2 act: activates IL-2 in a cell-based reporter assay; IL-2 activation reporter assay, cell-based qHTS; stimulated with anti-CD3/CD4/CD28 beads; in transgenic mouse T cells; activation, % (series mostly up to about 46 µM); 360,000 tested, 0.065% active; AID 652025; in the data active = activation above about 50%; inconclusive = mostly about 30% to 49%; note: 0% is about no effect
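Screening format: compound pinned onto unstimulated transgenic mouse T cells, 60 min incubation, then anti-CD3/anti-CD4/anti-CD28 bead stimulation for 18 hours at 37 degrees C, followed by EGFP and DsRed detection.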
NPSR antagonist: blocks cAMP signaling of the human neuropeptide S receptor; CHO-NPSR cells, cAMP TR-FRET, antagonist mode; Potency, µM (highest dose often 38.3 µM), inactives show at the highest dose activity change, negative = inhibition, hits mostly inhibitors; AID 1461; 220,000 tested, 1% active; note: potency is the fitted concentration of half-maximal effect; % is set by controls: 0 for no effect and ±100 for the full control effect; nearly all actives have a fitted effect of over 50% in size
* marks the source's active call; other numbers are inactive results; [ ] = another dose, or the depositor's remark. Rows were chosen to be rich in hits. Some 1.9% of all compounds tested hit in one or more screens of this group. Unless noted, calls come from the whole dose curve; as a rule, active = well fitted curve in the direction sought with a large enough effect; inconclusive = small, poorly fitted or top-dose-only effect, or another doubt; inactive = no such curve, though single readings can be large; an effect the other way counts as inactive or inconclusive.

Results for Cc1ccc(NC(=O)CSc2ncc3c(n2)-c2ccccc2N(C)S3(=O)=O)c(Cl)c1 ?
RXFP1 agonist: 0%; RXFP1 antag: 1

What do the screens show for `FC(F)Oc1ccc(C2N=C(c3ccccc3)NO2)cc1` (configuration not stated)?
RXFP1 agonist: 1%; RXFP1 antag: -11; Giardia killer: 17; BRCA1 expr act: 4.5µM*; IL-2 act: -2

Results for O=C(c1ccco1)N1CCN(c2ccc(N3CCCCC3)nn2)CC1 ?
RXFP1 agonist: 0%; RXFP1 antag: 0; Giardia killer: 21; BRCA1 expr act: 10µM*; IL-2 act: -1

What do the screens show for `O=C(CCCCCNc1nc(=S)[nH]c2ccccc12)NCCC1=CCCCC1`?
RXFP1 agonist: 6%; RXFP1 antag: -63*; Giardia killer: 1; BRCA1 expr act: -19%; IL-2 act: 0; NPSR antagonist: -48%

What do the screens show for `CCOC(=O)C1CCN(C(=O)c2cc3c(C)cc(C)cc3[nH]2)CC1`?
RXFP1 agonist: 2%; RXFP1 antag: -1; Giardia killer: -18; BRCA1 expr act: 10%; IL-2 act: 0

What do the screens show for `COc1cccc(NC(=O)CSc2ccccn2)c1`?
RXFP1 agonist: 4%; RXFP1 antag: -8; Giardia killer: -2; BRCA1 expr act: 10µM*; IL-2 act: -3; NPSR antagonist: -20%[46.1 µM]

What do the screens show for `CCCCNC(=O)Cn1c(SCc2ccccc2C)nc2ccncc21`?
Giardia killer: -8; BRCA1 expr act: 11%

How did Cc1ccc(OCC(=O)Nc2cccc(C(=O)OCc3cc(=O)n4nc(C)sc4n3)c2)cc1 do in these assays?
RXFP1 agonist: 1%; RXFP1 antag: -8

Results for Cc1ccc(-c2nn(-c3ccccc3)cc2/C=N/NC(=O)c2ccc(Br)o2)cc1 ?
RXFP1 agonist: 3%; RXFP1 antag: -9; Giardia killer: 12; BRCA1 expr act: 5%; IL-2 act: 0; NPSR antagonist: 7.9µM*

What do the screens show for `Cc1cc(C)c(Nc2cc(S(=O)(=O)O)c(N)c3c2C(=O)c2ccccc2C3=O)c(C)c1`?
RXFP1 agonist: -11%; RXFP1 antag: -29; Giardia killer: -1; BRCA1 expr act: -27%; IL-2 act: 1; NPSR antagonist: 5µM*

How did CCc1c2c(nc3ccc(OC)cc13)-c1nc3ccccc3c(=O)n1C2 do in these assays?
Giardia killer: -9

Results for Cn1c(=O)cc(SCC(=O)NCC2CCCO2)c2ccc(Cl)cc21 (configuration not stated) ?
RXFP1 agonist: 16%; RXFP1 antag: 16; Giardia killer: -23; BRCA1 expr act: -5%; IL-2 act: -1; NPSR antagonist: 10µM*

How did O=C(C[n+]1cccc(Br)c1)c1cccc([N+](=O)[O-])c1 do in these assays?
BRCA1 expr act: 2%

What do the screens show for `COc1ccccc1C1CCCN1Cc1nc(-c2ccc(C)s2)oc1C` (configuration not stated)?
RXFP1 agonist: 0%; RXFP1 antag: -65*; Giardia killer: 18; BRCA1 expr act: 0%; IL-2 act: 0; NPSR antagonist: 13%

How did Cc1[nH]nc(-c2ccc(O)c(C)c2O)c1-c1cnn(-c2ccccc2)c1 do in these assays?
RXFP1 agonist: 1%; RXFP1 antag: -87*; Giardia killer: 2; BRCA1 expr act: -24%; IL-2 act: 2; NPSR antagonist: -20%[46.1 µM]

What do the screens show for `Oc1ccc(CNc2ccc(C(F)(F)F)cc2Cl)c2cccnc12`?
RXFP1 agonist: 1%

Results for CN(C)CCNc1nc2sc3c(c2c(=O)n1Cc1ccccc1)CCCCC3 ?
RXFP1 agonist: 0%; RXFP1 antag: -92*; Giardia killer: -18; BRCA1 expr act: -42%; IL-2 act: 0

How did COc1ccc(C(=O)O/N=C(\N)c2ccc(OC)c(OC)c2)cc1 do in these assays?
RXFP1 agonist: -2%; RXFP1 antag: -3; Giardia killer: 18; BRCA1 expr act: 13µM*; IL-2 act: 1

What do the screens show for `COC(=O)c1ccc(N=Nc2ccccc2)cc1`?
RXFP1 agonist: -2%; RXFP1 antag: -9; Giardia killer: -5; BRCA1 expr act: 10µM*; IL-2 act: -1; NPSR antagonist: -11%

How did Cc1ccccc1-c1nc(CN2CCC(C(=O)NCc3ccccc3Cl)CC2)c(C)o1 do in these assays?
RXFP1 agonist: -1%

What do the screens show for `Cc1nn(C)c(C)c1CNC(=O)Nc1cccc(Cl)c1`?
RXFP1 agonist: 0%; RXFP1 antag: 9; Giardia killer: -6; BRCA1 expr act: 4µM*; IL-2 act: -1; NPSR antagonist: 8%

Results for CCOC(=O)C1CCCN(c2c(C(=O)c3ccc(C)cc3)cnc3ccc(OCC)cc23)C1 (configuration not stated) ?
RXFP1 agonist: 7%; RXFP1 antag: -14; Giardia killer: -12; BRCA1 expr act: -2%

Results for CCCCCCCCCCCCCCCCCCN(C)C ?
RXFP1 antag: 22

What do the screens show for `CCN(Cc1ccccc1)C(=O)c1cnn(-c2ccc(F)cc2)c1-n1cccc1`?
RXFP1 agonist: -1%; BRCA1 expr act: -29%

Results for CSc1ccccc1OCc1cc(C(=O)NC2CCOC2)no1 (configuration not stated) ?
RXFP1 agonist: -3%; RXFP1 antag: -3; Giardia killer: -4; BRCA1 expr act: 13µM*; IL-2 act: -1

How did COc1cc2c(NC3CCN(C)CC3)nc(N3CCCN(C)CC3)nc2cc1OCCCN1CCCCC1 do in these assays?
BRCA1 expr act: -51%

Results for Cc1[nH]c(=S)c(C#N)c(C)c1CCC#N ?
RXFP1 agonist: 0%; RXFP1 antag: -119*; Giardia killer: -4; BRCA1 expr act: -22%; IL-2 act: 0; NPSR antagonist: 7%

Results for C=CCOC(=O)C1=C(C)N(C)C(=O)NC1c1cc2c(cc1Br)OCO2 (configuration not stated) ?
RXFP1 agonist: 3%; RXFP1 antag: -74*; Giardia killer: 6; BRCA1 expr act: -22%; IL-2 act: 0; NPSR antagonist: -9%[46.1 µM]

Source: PubChem
